From PubChem
Shown are actives, neighbours in structure and some others; about 27% of the full set was active somewhere.
CYP2C19 inhib – inhibitors of human CYP2C19. P33261. CYP2C19 Supersomes, luciferin-H EGE luminescence, 30 min. inhibition, % at 5 µM. actives 21% (n = 96,000). AID 778;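 active = CYP2C19 inhibition above a set limit at 5 µM in the primary screen, cut at about 50% in these data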;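 note: plate controls were negative control wells for no effect and 2.5 mM tranylcypromine positive control for full effect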
CYP2C19 activ – activators of human cytochrome P450 2C19; P33261; recombinant CYP2C19, luciferin-H EGE luminescence; active compounds read high; 0 = fully inhibited enzyme, 1 = untreated enzyme; activation factor at 5 µM; 96,000 tested, under 10 active; AID 1025;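 active = activation factor of at least 2 at 5 µM in the primary screen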;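 note: 0 = wells with 2.5 mM tranylcypromine and 1 = vehicle-only wells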
CYP2C9 activ – CYP2C9 (human) activation; P11712; recombinant CYP2C9, luciferin-H conversion, luminescence; active compounds read high; factor 1 = untreated enzyme, 0 = blocked; activation factor at 5 µM; actives 1.4% (n = 96,000); AID 1024;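 active = activation factor of 2 or more for CYP2C9 at a 5 µM dose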;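 note: 0 = sulfaphenazole-blocked wells and 1 = vehicle-only wells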
Target sequence (P11712 whole entry, looked up): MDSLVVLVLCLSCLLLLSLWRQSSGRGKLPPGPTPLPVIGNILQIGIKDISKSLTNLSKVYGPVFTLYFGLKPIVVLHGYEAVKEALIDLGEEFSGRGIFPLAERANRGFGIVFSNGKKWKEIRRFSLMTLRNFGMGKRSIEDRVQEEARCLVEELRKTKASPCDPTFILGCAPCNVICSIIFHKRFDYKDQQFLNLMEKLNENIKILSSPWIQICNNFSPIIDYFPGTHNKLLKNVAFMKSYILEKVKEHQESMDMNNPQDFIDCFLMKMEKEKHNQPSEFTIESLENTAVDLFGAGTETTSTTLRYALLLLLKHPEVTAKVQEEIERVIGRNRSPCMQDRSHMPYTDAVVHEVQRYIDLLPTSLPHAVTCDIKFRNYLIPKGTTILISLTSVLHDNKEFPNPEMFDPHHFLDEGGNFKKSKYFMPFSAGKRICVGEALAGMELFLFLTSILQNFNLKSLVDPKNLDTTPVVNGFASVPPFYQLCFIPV
CYP2C9 inh – inhibitors of human CYP2C9; inhibition, % at 5 µM; P11712; CYP2C9 Supersomes, luciferin-H conversion, luminescence; actives 20% (n = 96,000);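 active = blocking of liver enzyme CYP2C9 beyond about 50% at 5 µM, limit read from the data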
PTK2B oligo ant – antagonists of human Pyk2 oligomerization; AID 1347419; Q293 cells, Pyk2 FERM NanoBiT luminescence; active compounds read low; actives 0.83% (n = 99,000); z-score (the deposit names both 25 µM and 10 µM);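 active = Z-score of -3 or lower, scaled per plate to the spread of control and sample wells; inactive = z-score above -3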;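 note: negative z-score means lost luminescence so less FERM oligomerization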
Cav32 inh – human Cav3.2 channel inhibition, primary screen; actives 4% (n = 100,000); O95180; B-score at 10 µM; AID 449739; Cav3.2-expressing cells, Fluo-4 calcium fluorescence FDSS; active compounds read low;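 active = single-dose well whose peak fluorescence ratio is a statistical outlier from its plate by either plate-standardised score or position-corrected B-score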
The depositor's hits bear a star.

What do the screens show for `CC1=CC(C)C2(CO)COC(c3ccccc3O)C1C2C` (centres undefined)?
CYP2C19 inhib: 90*; CYP2C19 activ: 0.1; CYP2C9 activ: 0.4; CYP2C9 inh: 64*; PTK2B oligo ant: -0.28; Cav32 inh: -2.7

What do the screens show for `COc1cc(CC(=O)Oc2ccc3c(c2)OCO3)cc(OC)c1OC`?
CYP2C19 inhib: -17; CYP2C19 activ: 1.2; CYP2C9 activ: 1.2; CYP2C9 inh: -18; PTK2B oligo ant: -0.66; Cav32 inh: 0.061

What do the screens show for `CC1(C)Cc2c(C#N)c(OCC(=O)c3ccc(Cl)cc3)nc(-c3ccco3)c2CO1`?
CYP2C19 inhib: 59*; CYP2C19 activ: 0.4; CYP2C9 activ: 0.8; CYP2C9 inh: 18; PTK2B oligo ant: -0.03

How did Cc1ccc(SCCC(=O)Nc2cccc(N(C)S(C)(=O)=O)c2)cc1 do in these assays?
CYP2C19 inhib: 91*; CYP2C19 activ: 0.1; CYP2C9 activ: 0.2; CYP2C9 inh: 83*; PTK2B oligo ant: 0.06; Cav32 inh: 1.7

How did CCn1c(SCC(=O)c2cccs2)nnc1-c1cccs1 do in these assays?
CYP2C19 inhib: 98*; CYP2C19 activ: 0; CYP2C9 activ: 0.5; CYP2C9 inh: 45; PTK2B oligo ant: 0.92; Cav32 inh: 0.55

Results for Cc1nc(N)sc1-c1csc(NCc2ccccc2)n1 ?
CYP2C19 inhib: 30; CYP2C19 activ: 0.7; CYP2C9 activ: 0.6; CYP2C9 inh: 43; PTK2B oligo ant: -0.43; Cav32 inh: -1

How did Cc1cnc(C(=O)NCCc2ccc(S(=O)(=O)NC(=O)NC3CCCCC3)cc2)cn1 do in these assays?
Cav32 inh: 1.3

Results for CCOc1ccc(S(=O)(=O)N2CCCCCC2)cc1 ?
CYP2C19 inhib: 92*; CYP2C19 activ: 0.1; CYP2C9 activ: 1; CYP2C9 inh: 5; PTK2B oligo ant: -1.4; Cav32 inh: 0.15

How did Nc1nc(CN2CCN(c3ccc(F)cc3)CC2)nc(N2CCCc3ccccc32)n1 do in these assays?
CYP2C19 inhib: 60*; CYP2C19 activ: 0.4; CYP2C9 activ: 0.5; CYP2C9 inh: 53*; PTK2B oligo ant: 1.5; Cav32 inh: -3.3

How did CC(C)N(Cc1nc(-c2ccccc2)no1)C(=O)c1ccc(Br)o1 do in these assays?
CYP2C19 inhib: 73*; CYP2C19 activ: 0.3; CYP2C9 activ: 0.4; CYP2C9 inh: 64*; PTK2B oligo ant: -0.58; Cav32 inh: -3.5

How did CCOC(=O)C1=C(c2ccccc2)N=C2SCC(=O)N2C1c1ccc(OC)c(OC)c1 (centres undefined) do in these assays?
CYP2C19 inhib: 10; CYP2C19 activ: 0.9; CYP2C9 activ: 0.8; CYP2C9 inh: 21; PTK2B oligo ant: 0.12; Cav32 inh: 0.7

Results for CCOC(=O)c1sc(C)c(C(=O)NCC(C)(C)CN(C)C)c1N ?
CYP2C19 inhib: -3; CYP2C19 activ: 1; CYP2C9 activ: 1; CYP2C9 inh: -3; PTK2B oligo ant: -0.72; Cav32 inh: 2.8

Results for CCc1ccc(C2CC(c3ccco3)=NN2S(C)(=O)=O)cc1 (centres undefined) ?
CYP2C19 inhib: 62*; CYP2C19 activ: 0.4; CYP2C9 activ: 0.6; CYP2C9 inh: 40; PTK2B oligo ant: -0.49; Cav32 inh: 0.014

Results for O=C1c2ccccc2S(=O)(=O)N1CC1CC(c2ccccc2)=NO1 (centres undefined) ?
CYP2C19 inhib: 82*; CYP2C19 activ: 0.2; CYP2C9 activ: 0.2; CYP2C9 inh: 81*; PTK2B oligo ant: 0.77; Cav32 inh: -0.17

What do the screens show for `O=C(NC(Cc1ccccc1)C(=O)NCc1ccccn1)c1ccco1` (centres undefined)?
CYP2C19 inhib: 26; CYP2C19 activ: 0.7; CYP2C9 activ: 0.9; CYP2C9 inh: 7; PTK2B oligo ant: 0.16; Cav32 inh: 0.09

How did O=C1CCSc2ccc(Cl)cc2N1Cc1ccccc1 do in these assays?
CYP2C19 inhib: 66*; CYP2C19 activ: 0.3; CYP2C9 activ: 0.8; CYP2C9 inh: 23; PTK2B oligo ant: -1.4; Cav32 inh: -0.094

Results for c1ccc(Cc2nn[nH]n2)cc1 ?
CYP2C19 inhib: -18; CYP2C19 activ: 1.2; CYP2C9 activ: 1; CYP2C9 inh: -2; PTK2B oligo ant: -0.92; Cav32 inh: -0.0042

Results for Cc1cc(C)cc(N(CC(=O)N2CCc3ccccc32)S(=O)(=O)c2c(C)noc2C)c1 ?
CYP2C19 inhib: 5; CYP2C19 activ: 1; CYP2C9 activ: 0.9; CYP2C9 inh: 12; Cav32 inh: -5.5*

Results for N#CC1=C(SCc2ccccc2Cl)NC(=O)C(C(N)=O)C1 (centres undefined) ?
CYP2C19 inhib: -5; CYP2C19 activ: 1.1; CYP2C9 activ: 1.1; CYP2C9 inh: -7; PTK2B oligo ant: -0.13; Cav32 inh: 0.02

How did CCCCOC(=O)Nc1cccc(Cl)c1C do in these assays?
CYP2C19 inhib: 56*; CYP2C19 activ: 0.4; CYP2C9 activ: 0.7; CYP2C9 inh: 30; PTK2B oligo ant: -0.49; Cav32 inh: -1.6

Results for COc1ccc(NC(=O)Cn2c(=O)n(CC(=O)NCc3ccco3)c(=O)c3ccccc32)cc1 ?
CYP2C19 inhib: 0; CYP2C19 activ: 1; CYP2C9 activ: 0.9; CYP2C9 inh: 9; PTK2B oligo ant: -1; Cav32 inh: -0.95

Results for CCN1CCN(C(=O)c2ccccc2N(Cc2ccccc2)S(=O)(=O)c2ccc(C)cc2)CC1 ?
CYP2C19 inhib: 72*; CYP2C19 activ: 0.3; CYP2C9 activ: 0.7; CYP2C9 inh: 33; PTK2B oligo ant: 0.88; Cav32 inh: -0.1

Results for COCc1[nH]nc2c1C(c1cccc(OC)c1)C(C#N)=C(N)O2 (centres undefined) ?
CYP2C19 inhib: 8; CYP2C19 activ: 0.9; CYP2C9 activ: 1; CYP2C9 inh: -1; PTK2B oligo ant: -0.23; Cav32 inh: 0.62

Results for COC(=O)c1ccccc1NC(NC(=O)c1ccco1)C(=O)c1ccc(C)cc1 (centres undefined) ?
CYP2C19 inhib: 18; CYP2C19 activ: 0.8; CYP2C9 activ: 0.4; CYP2C9 inh: 58*; PTK2B oligo ant: -0.69; Cav32 inh: 0.029

Results for O=C(NCCc1ccc(S(=O)(=O)N2CCCC2)cc1)c1cccs1 ?
CYP2C19 inhib: 40; CYP2C19 activ: 0.6; CYP2C9 activ: 0.4; CYP2C9 inh: 62*; PTK2B oligo ant: 1; Cav32 inh: -0.44

How did Cc1cccc(C)c1N(CC(=O)N/N=C/c1cc(Br)c(C)o1)S(C)(=O)=O do in these assays?
PTK2B oligo ant: 0.39

How did CCOC(=O)C1CCN(S(=O)(=O)c2ccc(Cl)cc2OC)CC1 do in these assays?
CYP2C19 inhib: 84*; CYP2C19 activ: 0.2; CYP2C9 activ: 1.4; CYP2C9 inh: -43; PTK2B oligo ant: 0.67

What do the screens show for `CC1(C)CC(=O)C2=C(C1)OC(N)=C(C#N)C21CCN(Cc2ccccc2)CC1`?
CYP2C19 inhib: 73*; CYP2C19 activ: 0.3; CYP2C9 activ: 0.3; CYP2C9 inh: 74*; PTK2B oligo ant: 0.48; Cav32 inh: -1.1

Results for CCSc1nccc(-c2nn(-c3ccc(C)cc3)ccc2=O)n1 ?
CYP2C19 inhib: 46; CYP2C19 activ: 0.5; CYP2C9 activ: 0.4; CYP2C9 inh: 63*; PTK2B oligo ant: -0.06; Cav32 inh: -0.46
